We go through ten compounds from PubChem BioAssay (NCI).

Molecules are shown by their SMILES. About 79,000 compounds went through this panel and 15% of them were active in at least one assay; those are over-represented in the sample as a whole. Values without a mark were called inactive. The source made the active and inactive calls. Cut-off read from the data, not from the text of the source: active = growth inhibition above about 70%; inactive = the rest.

Experiment [1] is described as follows: NCI Yeast Anticancer Drug Screen. Data for the rad50 strain (AID 155).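 Note: 0% = growth of vehicle-only cultures of the same strain.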 The note with it: S. cerevisiae rad50 strain growth inhibition, hits give high values. The method, boiled down: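 Readout: growth inhibition relative to vehicle-treated cultures. Compound exposure was carried out in a genetically defined yeast strain deficient in DNA damage repair.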
Experiment [2] can be described thus: NCI Yeast Anticancer Drug Screen. Data for the mec2-1 strain (AID 157). The note with it: S. cerevisiae mec2-1 strain, hits give high values. The method, boiled down: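 mec2-1 yeast strain, carrying an alteration in DNA damage repair or cell cycle control, was exposed to compounds; growth inhibition was measured relative to vehicle-treated controls.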
A short description of experiment [3]: NCI Yeast Anticancer Drug Screen. Data for the sgs1 mgt1 strain (AID 161).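 Note: 0% = growth of cultures given vehicle only.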 To be noted: S. cerevisiae sgs1 mgt1 strain, hits give high values. The method, boiled down: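 Yeast cells carrying a defined DNA-repair defect were exposed to test compounds. Growth inhibition was measured relative to vehicle-treated controls.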
Experiment [4] is described as follows: NCI Yeast Anticancer Drug Screen. Data for the cln2 rad14 strain (AID 165).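 Note: 0% = growth equal to vehicle treated cultures.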 The note with it: S. cerevisiae cln2 rad14 strain, hits give high values. The method, boiled down:
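Yeast carrying cln2 and rad14 alterations (cell cycle control and DNA damage repair) were exposed to compounds. Growth inhibition was measured against vehicle-treated controls.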

A short description of experiment [5]: NCI Yeast Anticancer Drug Screen. Data for the bub3 strain (AID 167). To be noted: S. cerevisiae bub3 mutant strain, hits give high values. The method, boiled down:
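Readout: yeast growth inhibition, expressed relative to vehicle-only wells. The test organism is a mutant strain from a panel with lesions in DNA repair or checkpoint genes.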

The nature of experiment [6]: NCI Yeast Anticancer Drug Screen. Data for the mlh1 rad18 strain (AID 175). To be noted: S. cerevisiae mlh1 rad18 strain growth inhibition, hits give high values. The method, boiled down:
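Growth inhibition of the yeast strain was measured after compound exposure and expressed relative to vehicle-treated controls. The strain carries defined defects in DNA damage repair.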

[7] abbreviates: at 5.0 µM (retest, dose inferred, filed as 0.5).
Where [8] appears, read: at 50.0 µM (retest, dose inferred, filed as 5.0).

As to `O=c1[nH]c2ccccc2nc1CBr`, the growth inhibition in experiment [1] (setting [7]) is 5%; in experiment [1] (setting [8]), 95% (active); in experiment [1] (at 50.0 µM) it was 30.9%; in experiment [2] (setting [7]), 16%; in experiment [2] (setting [8]), 99% (active); in experiment [2] (at 50.0 µM) it was 71.2% (active). Also, the growth inhibition is 8% in experiment [3] (setting [7]); 98% (active) in experiment [3] (setting [8]); 91.2% (active) in experiment [3] (at 50.0 µM); 0% in experiment [4] (setting [7]); 95% (active) in experiment [4] (setting [8]); 1.85% in experiment [4] (at 50.0 µM). Further, the growth inhibition in experiment [5] (setting [7]) is 14%; in experiment [5] (setting [8]), 98% (active); in experiment [5] (at 50.0 µM) it was 90.2% (active); in experiment [6] (setting [7]) it was 16%; in experiment [6] (setting [8]), 99% (active); in experiment [6] (at 50.0 µM), 91.1% (active).
Take `CC(C)(N=Nc1ccc([N+](=O)[O-])cc1)[N+](=O)[O-]`: the growth inhibition in experiment [1] (setting [7]) is 26%; in experiment [1] (setting [8]), 97% (active); in experiment [1] (at 50.0 µM), 95.8% (active); in experiment [2] (setting [7]) it was 12%; in experiment [2] (setting [8]), 99% (active); in experiment [2] (at 50.0 µM) it was 53.6%. For the same compound, the growth inhibition was 18% in experiment [3] (setting [7]); 98% (active) in experiment [3] (setting [8]); 83.3% (active) in experiment [3] (at 50.0 µM); 15% in experiment [4] (setting [7]); 99% (active) in experiment [4] (setting [8]); 97.2% (active) in experiment [4] (at 50.0 µM). The growth inhibition in experiment [5] (setting [7]) was 21%; in experiment [5] (setting [8]), 99% (active); in experiment [5] (at 50.0 µM) it was 47.4%; in experiment [6] (setting [7]) it was 23%; in experiment [6] (setting [8]), 99% (active); in experiment [6] (at 50.0 µM) it was 96.7% (active).
As for `CCCCCCCCCCCCCCCCCCn1[se]c2ccccc2c1=O`, the growth inhibition was 7% in experiment [1] (setting [7]); 7% in experiment [1] (setting [8]); 69.3% in experiment [1] (at 50.0 µM); 16% in experiment [2] (setting [7]); 16% in experiment [2] (setting [8]); 45.4% in experiment [2] (at 50.0 µM). In addition, the growth inhibition in experiment [3] (setting [7]) is 17%; in experiment [3] (setting [8]) it was 17%; in experiment [3] (at 50.0 µM) it was 83.8% (active); in experiment [4] (setting [7]), 15%; in experiment [4] (setting [8]) it was 15%; in experiment [4] (at 50.0 µM) it was 59.1%. The growth inhibition in experiment [5] (setting [7]) was 0%; in experiment [5] (setting [8]), 0%; in experiment [5] (at 50.0 µM) it was 76.5% (active); in experiment [6] (setting [7]), -1%; in experiment [6] (setting [8]) it was -1%; in experiment [6] (at 50.0 µM), 33.5%.
Take `CC1(COc2ccccc2OCC2(C)CO2)CO1` (stereo not given): the growth inhibition was 5% in experiment [1] (setting [7]); 4% in experiment [1] (setting [8]); 12.2% in experiment [1] (at 50.0 µM); 2% in experiment [2] (setting [7]); 1% in experiment [2] (setting [8]); 1.15% in experiment [2] (at 50.0 µM). For the same compound, the growth inhibition in experiment [3] (setting [7]) was 0%; in experiment [3] (setting [8]) it was 10%; in experiment [3] (at 50.0 µM) it was 7.75%; in experiment [4] (setting [7]), 2%; in experiment [4] (setting [8]) it was 4%; in experiment [4] (at 50.0 µM), 70.7% (active). Further, the growth inhibition in experiment [5] (setting [7]) is -2%; in experiment [5] (setting [8]), -3%; in experiment [5] (at 50.0 µM) it was 5.6%; in experiment [6] (setting [7]) it was 7%; in experiment [6] (setting [8]), 36%; in experiment [6] (at 50.0 µM) it was 5.35%.
As for `CC(C)c1ccc2nc3ccc(C(=O)NCCN4CCN(c5ccccc5)CC4)cn3c(=O)c2c1`, the growth inhibition is 18% in experiment [1] (setting [7]); 97% (active) in experiment [1] (setting [8]); 12.1% in experiment [1] (at 50.0 µM); -9% in experiment [2] (setting [7]); 98% (active) in experiment [2] (setting [8]); 16.6% in experiment [2] (at 50.0 µM). For the same compound, the growth inhibition in experiment [3] (setting [7]) was 18%; in experiment [3] (setting [8]), 99% (active); in experiment [3] (at 50.0 µM), 13.2%; in experiment [4] (setting [7]), 3%; in experiment [4] (setting [8]), 97% (active); in experiment [4] (at 50.0 µM), -7.8%. Besides, the growth inhibition in experiment [5] (setting [7]) is 14%; in experiment [5] (setting [8]) it was 98% (active); in experiment [5] (at 50.0 µM), -7.5%; in experiment [6] (setting [7]), 4%; in experiment [6] (setting [8]), 97% (active); in experiment [6] (at 50.0 µM), 5.15%.
As to `Cc1ccc(N)c(Cc2c(O)ccc3ccccc23)c1`, the growth inhibition is 2% in experiment [1] (setting [7]); 79% (active) in experiment [1] (setting [8]); 98.2% (active) in experiment [1] (at 50.0 µM); 4% in experiment [2] (setting [7]); 75% (active) in experiment [2] (setting [8]); 98.7% (active) in experiment [2] (at 50.0 µM). The growth inhibition is 1% in experiment [3] (setting [7]); 79% (active) in experiment [3] (setting [8]); 98.8% (active) in experiment [3] (at 50.0 µM); -7% in experiment [4] (setting [7]); 64% in experiment [4] (setting [8]); 98.5% (active) in experiment [4] (at 50.0 µM). Also, the growth inhibition is 0% in experiment [5] (setting [7]); 66% in experiment [5] (setting [8]); 98.7% (active) in experiment [5] (at 50.0 µM); 1% in experiment [6] (setting [7]); 82% (active) in experiment [6] (setting [8]); 98.6% (active) in experiment [6] (at 50.0 µM).
As for `COc1ccccc1/C=C\C(=O)c1ccccc1`, the growth inhibition in experiment [1] (setting [7]) was 2%; in experiment [1] (setting [8]), 89% (active); in experiment [1] (at 50.0 µM), 98.7% (active); in experiment [2] (setting [7]), 1%; in experiment [2] (setting [8]) it was 98% (active); in experiment [2] (at 50.0 µM) it was 99.4% (active). For the same compound, the growth inhibition in experiment [3] (setting [7]) was 2%; in experiment [3] (setting [8]), 95% (active); in experiment [3] (at 50.0 µM), 99.2% (active); in experiment [4] (setting [7]), -4%; in experiment [4] (setting [8]) it was 57%; in experiment [4] (at 50.0 µM), 89.8% (active). The growth inhibition in experiment [5] (setting [7]) is 5%; in experiment [5] (setting [8]) it was 98% (active); in experiment [5] (at 50.0 µM) it was 98.8% (active); in experiment [6] (setting [7]), 2%; in experiment [6] (setting [8]) it was 98% (active); in experiment [6] (at 50.0 µM), 98.8% (active).
With `O=S1(=O)CS(=O)(=O)OCCCO1`, the growth inhibition in experiment [1] (setting [7]) is 10%; in experiment [1] (setting [8]), 10%; in experiment [1] (at 50.0 µM) it was -15.7%; in experiment [2] (setting [7]), 8%; in experiment [2] (setting [8]), 8%; in experiment [2] (at 50.0 µM), -32.8%. Also, the growth inhibition in experiment [3] (setting [7]) was 7%; in experiment [3] (setting [8]) it was 15%; in experiment [3] (at 50.0 µM), -23.4%; in experiment [4] (setting [7]) it was 12%; in experiment [4] (setting [8]), 9%; in experiment [4] (at 50.0 µM) it was -9.45%. The growth inhibition in experiment [5] (setting [7]) was 7%; in experiment [5] (setting [8]), 7%; in experiment [5] (at 50.0 µM), -30.1%; in experiment [6] (setting [7]), 11%; in experiment [6] (setting [8]) it was 16%; in experiment [6] (at 50.0 µM), -59.5%.
In the case of `S=C(N/N=C1\C=Cc2ccccc2C1)N/N=C1\C=Cc2ccccc2C1`, the growth inhibition in experiment [1] (setting [7]) is 0%; in experiment [1] (setting [8]), 17%; in experiment [1] (at 50.0 µM), 55.5%; in experiment [2] (setting [7]) it was -4%; in experiment [2] (setting [8]), 59%; in experiment [2] (at 50.0 µM), 41.4%. For the same compound, the growth inhibition in experiment [3] (setting [7]) was -7%; in experiment [3] (setting [8]), 45%; in experiment [3] (at 50.0 µM), 41.7%; in experiment [4] (setting [7]), 2%; in experiment [4] (setting [8]), 4%; in experiment [4] (at 50.0 µM), 36.1%. In addition, the growth inhibition was -3% in experiment [5] (setting [7]); 36% in experiment [5] (setting [8]); 62.4% in experiment [5] (at 50.0 µM); 18% in experiment [6] (setting [7]); 56% in experiment [6] (setting [8]); 71% (active) in experiment [6] (at 50.0 µM).
`COc1ccc2c(c1)CCc1c-2ccc(C)c1CCC(=O)O`: the growth inhibition in experiment [1] (setting [7]) is 5%; in experiment [1] (setting [8]), 99% (active); in experiment [1] (at 50.0 µM), 72.2% (active); in experiment [2] (setting [7]), 21%; in experiment [2] (setting [8]), 100% (active); in experiment [2] (at 50.0 µM), 63.8%. Further, the growth inhibition is 19% in experiment [3] (setting [7]); 99% (active) in experiment [3] (setting [8]); 63.9% in experiment [3] (at 50.0 µM); -3% in experiment [4] (setting [7]); 99% (active) in experiment [4] (setting [8]); 74.2% (active) in experiment [4] (at 50.0 µM). Further, the growth inhibition in experiment [5] (setting [7]) was 10%; in experiment [5] (setting [8]), 99% (active); in experiment [5] (at 50.0 µM) it was 60.2%; in experiment [6] (setting [7]), 22%; in experiment [6] (setting [8]), 100% (active); in experiment [6] (at 50.0 µM), 90% (active).
